Test results published in PubChem BioAssay.
Active and inactive are the calls of the source.

Legend:
[1] = system: Human papillomavirus type 1a protein E7 (residues 44-93); assay: HPV1a E7 fragment binders on microarrays, primary screen, biochemical, small-molecule microarray, residues 44-93, 635 nm fluorescence (AID 1108); details: small-molecule microarray binding, fluorescence 635 nm; higher = more signal;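 further: E7 fragment applied at 1 µg/mL in TBST for 1 h at 4 C; score combines spot fluorescence with its signal to noise ratio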
[2] = modulators of HCV replicon luciferase signal, primary screen, HCV replication inhibitor project, Huh7 cells, luciferase reporter (AID 1109); details: 48 h, higher = more signal;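 further: huh7 hepatoma cells harbouring a luciferase neomycin HCV replicon reporter; luciferase luminescence as measure of HCV replicon replication; test concentration not given here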
[3] = target: Left-right determination factor 2 (Homo sapiens) (UniProt O00292); assay: LEFTY2 binders on small-molecule microarrays, primary screen, biochemical, small-molecule microarray, 635 nm fluorescence scan (AID 1110); details: LEFTY2 binding, higher = more signal
Sequence of Left-right determination factor 2 (Homo sapiens) (O00292 whole entry, looked up): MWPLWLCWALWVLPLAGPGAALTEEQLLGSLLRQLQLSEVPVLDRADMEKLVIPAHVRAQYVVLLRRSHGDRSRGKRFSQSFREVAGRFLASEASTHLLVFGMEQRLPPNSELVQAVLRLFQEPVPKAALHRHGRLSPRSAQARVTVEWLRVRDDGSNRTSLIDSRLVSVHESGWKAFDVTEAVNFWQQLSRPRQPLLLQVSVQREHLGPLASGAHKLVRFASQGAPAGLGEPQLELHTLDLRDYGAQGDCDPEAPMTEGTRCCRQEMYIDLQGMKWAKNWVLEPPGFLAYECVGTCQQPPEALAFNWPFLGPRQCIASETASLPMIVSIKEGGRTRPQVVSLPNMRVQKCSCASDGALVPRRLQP

[4] = target: Calmodulin-1 (Homo sapiens) (UniProt P0DP23); assay: CALM1 binders on microarrays, EGTA buffer, profiling panel, biochemical, small-molecule microarray, Cy5-labelled CALM1 (AID 1111); details: Cy5-CALM1 binding fluorescence, higher = more signal;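 further: labelled calmodulin applied in Tris saline Tween buffer holding calcium plus EGTA and DTT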
[5] = target: Calmodulin-1 (Homo sapiens) (UniProt P0DP23); assay: calcium-bound CALM1 binders on microarrays, profiling panel, artefact control for SMM control-protein annotation, biochemical, small-molecule microarray, Cy5-labelled CALM1, plus calcium (AID 1112); details: Cy5-CALM1 binding fluorescence, higher = more signal;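 further: score merges spot fluorescence with signal to noise from triplicate slides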
[6] = small-molecule microarray binders of probe aWnt5a, primary screen, biochemical, biotinylated probe, 635/667 nm fluorescence (AID 1113); details: higher = more signal;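 further: score merges 667 nm fluorescence intensity with signal-to-noise per printed feature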
[7] = small-molecule microarray binders of probe aShh, primary screen, biochemical, biotinylated probe, 635/667 nm fluorescence (AID 1114); details: higher = more signal;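 further: probe is biotin-labelled aShh protein from a stem cell growth factor screen; measures binding of labelled protein to compounds printed on the slide; score merges feature fluorescence at 667 nm with signal-to-noise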
[8] = small-molecule microarray binders of probe aNog, primary screen, biochemical, biotinylated probe, 635/667 nm fluorescence (AID 1115); details: higher = more signal;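 further: probe is biotinylated aNog protein used at 0.15 µg/mL for 1 h at 4 C; z-score combines 667 nm fluorescence of each spot with its signal to noise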
[9] = target: Torsin-1A-interacting protein 1 (Homo sapiens) (UniProt Q5JTV8); assay: LAP1 binders from COS7 cell lysate, primary screen, small-molecule microarray, 635/667 nm fluorescence (AID 1116); details: COS7-hLAP1 lysate binding, 635 nm fluorescence, higher = more signal
Sequence of Torsin-1A-interacting protein 1 (Homo sapiens) (Q5JTV8 whole entry, looked up): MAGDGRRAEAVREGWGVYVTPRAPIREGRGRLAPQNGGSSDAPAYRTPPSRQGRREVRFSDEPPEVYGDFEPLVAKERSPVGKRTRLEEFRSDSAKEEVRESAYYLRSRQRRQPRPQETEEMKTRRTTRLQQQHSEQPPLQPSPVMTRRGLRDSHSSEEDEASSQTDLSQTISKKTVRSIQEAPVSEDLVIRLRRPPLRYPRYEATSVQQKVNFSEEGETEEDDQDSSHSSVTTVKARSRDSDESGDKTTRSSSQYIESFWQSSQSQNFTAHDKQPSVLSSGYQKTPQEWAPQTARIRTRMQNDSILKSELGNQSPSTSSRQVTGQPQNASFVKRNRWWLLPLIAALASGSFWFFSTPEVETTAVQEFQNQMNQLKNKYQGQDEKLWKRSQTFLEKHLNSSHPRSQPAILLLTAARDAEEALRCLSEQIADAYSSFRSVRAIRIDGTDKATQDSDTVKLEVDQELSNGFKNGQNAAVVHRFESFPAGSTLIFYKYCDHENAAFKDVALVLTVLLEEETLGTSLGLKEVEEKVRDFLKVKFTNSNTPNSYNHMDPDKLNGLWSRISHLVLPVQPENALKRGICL

[10] = target: Alpha-bungarotoxin (Bungarus multicinctus) (UniProt P60615); assay: alpha-bungarotoxin binders on microarray, profiling panel, artefact control for SMM control protein annotation, biochemical, small-molecule microarray, Alexa647 label, 635/667 nm fluorescence (AID 1117); details: alpha-BTX-A647 binding fluorescence, higher = more signal
Sequence of Alpha-bungarotoxin (Bungarus multicinctus) (P60615 whole entry, looked up): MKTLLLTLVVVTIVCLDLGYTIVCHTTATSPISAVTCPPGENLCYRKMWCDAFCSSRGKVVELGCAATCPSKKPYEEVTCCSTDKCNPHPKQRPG

Albumin (Bos taurus) = Albumin (Bos taurus) (UniProt P02769); assay: bovine serum albumin binders on microarray, profiling panel, artefact control for SMM control protein annotation, biochemical, small-molecule microarray, Alexa647 label, 635/667 nm fluorescence (AID 1118); details: BSA-A647 binding, fluorescence 635 nm, higher = more signal;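 further: score merges 667 nm emission intensity and signal-to-noise per printed compound spot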
Sequence of Albumin (Bos taurus) (P02769 whole entry, looked up): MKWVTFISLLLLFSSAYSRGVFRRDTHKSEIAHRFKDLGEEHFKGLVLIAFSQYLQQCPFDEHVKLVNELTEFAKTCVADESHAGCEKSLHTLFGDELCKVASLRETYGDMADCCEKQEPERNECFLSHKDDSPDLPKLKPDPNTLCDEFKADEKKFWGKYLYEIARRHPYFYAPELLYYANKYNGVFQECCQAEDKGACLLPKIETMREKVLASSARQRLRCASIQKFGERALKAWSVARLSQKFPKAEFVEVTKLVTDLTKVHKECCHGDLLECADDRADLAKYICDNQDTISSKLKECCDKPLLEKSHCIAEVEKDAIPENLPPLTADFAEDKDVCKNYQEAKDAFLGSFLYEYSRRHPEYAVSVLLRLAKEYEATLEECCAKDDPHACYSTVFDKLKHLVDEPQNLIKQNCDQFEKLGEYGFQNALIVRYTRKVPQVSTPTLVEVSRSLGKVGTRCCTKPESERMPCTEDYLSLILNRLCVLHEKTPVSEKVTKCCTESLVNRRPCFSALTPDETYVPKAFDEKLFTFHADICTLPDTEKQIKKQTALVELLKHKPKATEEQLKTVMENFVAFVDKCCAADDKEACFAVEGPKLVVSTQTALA

[11] = small-molecule microarray binders of probe aXIP, primary screen, biochemical, NeuroSMM set, 635/667 nm fluorescence (AID 1119); details: higher = more signal, called active from +8 up or from −8 down;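 further: probe is the protein aXip251-270 applied at 1 µg/mL to compound-printed slides; binding of probe to printed compounds measured as 667 nm fluorescence plus signal to noise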
[12] = small-molecule binders of probe aNOTCH3, primary screen, biochemical, small-molecule microarray, 635/667 nm fluorescence (AID 1120); details: higher = more signal;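 further: probe is a biotin-tagged antibody raised against NOTCH3 rather than NOTCH3 protein; score merges spot fluorescence near 667 nm with spot signal to noise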
[13] = small-molecule binders of probe aNOTCH2, primary screen, biochemical, small-molecule microarray, 635/667 nm fluorescence (AID 1121); details: higher = more signal;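 further: score merges feature fluorescence read at 667 nm with its signal to noise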
[14] = target: Carbonic anhydrase 2 (Homo sapiens) (UniProt P00918); assay: CAII small-molecule binders, profiling panel, biochemical, small-molecule microarray, Alexa647-labelled CAII (AID 1122); details: CAII-A647 binding fluorescence, higher = more signal
[15] = COS7 lysate on small-molecule microarray, probe aHis, 635 nm (AID 1123); details: COS7 cell lysate, fluorescence, higher = more signal;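 further: z-score combines 667nm fluorescence intensity with signal-to-noise per printed compound spot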
[16] = compound binding in COS7 lysate, probe aLAP1, primary screen, cell lysate, small-molecule microarray (AID 1124); details: probe aLAP1, fluorescence, higher = more signal;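 further: lysate comes from COS7 cells expressing LAP1 and is applied at 0.3 µg/mL; score merges spot fluorescence near 667 nm with signal-to-noise over triplicate slides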
Sam68 (KHDRBS1) = assay: Sam68 small-molecule binders, primary screen, biochemical, small-molecule microarray, 635 nm fluorescence (AID 1125); details: small-molecule microarray binding, higher = more signal;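 further: score merges 667 nm channel intensity with signal to noise over triplicate slides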
[17] = system: Chordin-like protein 2 (CHRDL2); assay: CHRDL2 small-molecule binders, primary screen, biochemical, small-molecule microarray, 635 nm fluorescence (AID 1126); details: small-molecule microarray binding, fluorescence 635 nm; higher = more signal;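 further: printed compound slides probed with Chrdl2 protein at 4 µg/mL for 1 h at 4 C; score merges 667 nm emission intensity with signal to noise over three replicate slides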
[18] = target: Concanavalin-A (Canavalia ensiformis) (UniProt P02866); assay: ConA small-molecule binders, primary screen, artefact control for SMM control protein annotation, biochemical, small-molecule microarray, Alexa647 label, 635 nm (AID 1127); details: ConA-A647 binding fluorescence, higher = more signal;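 further: z combines 667 nm emission intensity with signal-to-noise across three replicate slides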
Sequence of Concanavalin-A (Canavalia ensiformis) (P02866 whole entry, looked up): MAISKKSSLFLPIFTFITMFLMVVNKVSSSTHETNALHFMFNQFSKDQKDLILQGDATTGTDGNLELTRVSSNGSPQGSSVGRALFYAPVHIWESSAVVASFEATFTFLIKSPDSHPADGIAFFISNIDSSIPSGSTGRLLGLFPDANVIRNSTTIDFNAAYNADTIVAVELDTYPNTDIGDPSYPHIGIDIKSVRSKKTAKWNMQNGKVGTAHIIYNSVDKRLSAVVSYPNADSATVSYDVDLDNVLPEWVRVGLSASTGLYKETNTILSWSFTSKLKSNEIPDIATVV

| Structure (SMILES) | composite z-score [1] | z-score [2] | composite z-score [3] | composite z-score [4] | composite z-score [5] | composite z-score [6] | composite z-score [7] | composite z-score [8] | composite z-score [9] | composite z-score [10] | composite z-score (Albumin (Bos taurus)) | composite Z-score [11] | composite z-score [12] | composite z-score [13] | composite z-score [14] | composite z-score [15] | composite z-score [16] | composite z-score (Sam68 (KHDRBS1)) | composite z-score [17] | composite z-score [18] |
| --- | --- | --- | --- | --- | --- | --- | --- | --- | --- | --- | --- | --- | --- | --- | --- | --- | --- | --- | --- | --- |
| CN1C(=O)C2C=CC(C(O)c3cccc(O)c3)N(Nc3ccccc3)C2C1=O (stereo not given) | -0.286 | 0.359 | 0.13 | -0.185 | -0.09 | 0.0597 | 1.72 | 0.582 | 0.203 | 0.041 | 0.976 | 0.501 (inactive) | 0.17 | -0.14 | 0.552 | 0.247 | -0.279 | -0.172 | -0.246 | 0.312 |
| CC(C)N1C(=O)C[C@@](C(=O)NCCCN(C)C)(c2ccc([N+](=O)[O-])cc2)[C@H]1c1ccc(CO)cc1 | -0.218 | -0.581 | -0.438 | -0.194 | -0.774 | -0.113 | 0.0062 | -0.141 | 0.0945 | 0.942 | -0.0399 | 0.183 (inactive) | 0.0628 | -0.0698 | 0.573 | -0.185 | 0.0653 | -0.579 | -0.0507 | -0.158 |
| CC(C)[Si](C#CCCCC#N)(O[C@H](c1ccccc1)c1cn([C@H](CO)Cc2ccccc2)nn1)C(C)C | 0.385 | -1.33 | 0.36 | 1.11 | 0.295 | -0.0459 | -0.0793 | 0.0392 | 0.222 | 0.559 | 0.992 | 0.727 (inactive) | -0.15 | -0.161 | 0.456 | 0.605 | 0.936 | 1.11 | -0.006 | 1.16 |
| O=C1O[C@@H](c2ccccc2)[C@@H](c2ccccc2)N2[C@@H](c3ccc(OCCO)cc3)[C@]3(C(=O)Nc4ccccc43)[C@@H](C(=O)O)[C@H]12 | 0.908 | -1.47 | -0.318 | -0.0663 | 0.883 | 0.779 | 0.297 | 2.26 | -0.308 | 0.323 | -0.0883 | -0.24 (inactive) | 1.09 | 0.464 | 0.745 | 1.03 | 0.741 | 0.428 | -0.12 | 0.539 |
| COc1ccc(CCN2C(=O)[C@@]3(Cc4ccccc42)c2ccccc2C(=O)N(Cc2ccccc2OC)[C@H]3c2ccc(CO)cc2)cc1 | -0.131 | -0.601 | -1.03 | 0.0678 | 0.466 | -0.1 | -0.155 | 0.898 | -0.119 | -0.749 | 0.282 | -0.0127 (inactive) | -0.177 | -0.0785 | 0.162 | 0.215 | -0.778 | -0.232 | -0.761 | -0.516 |
| COc1cc(OC)c(C(O)C2C=CC3C(=O)N(c4ccccc4)C(=O)C3N2Nc2ccccc2)cc1Br (stereo not given) | 1.4 | -0.801 | -0.263 | 1.02 | 0.285 | -0.0346 | -0.138 | -0.0604 | 0.474 | 0.665 | 0.911 | -0.565 (inactive) | 0.245 | -0.117 | 0.457 | 1.33 | 0.468 | 1.19 | -1.07 | 1.1 |
| O=C(N1CCCCC1)[C@@]1(CCS(=O)(=O)c2ccccc2)COC(c2ccc(OCCCO)cc2)=N1 | 0.517 | -0.98 | -0.0902 | 0.695 | -0.438 | 0.0374 | -0.0064 | -0.489 | 1.51 | 0.632 | 0.107 | 0.674 (inactive) | 0.289 | 0.207 | 0.582 | 2.66 | 0.729 | 1.31 | 0.225 | 1.1 |
| C=CCOC(=O)[C@H]1[C@@H]2C(=O)O[C@@H](c3ccccc3)[C@@H](c3ccccc3)N2[C@@H](c2ccc(OCCOC(=O)[C@@H]3C[C@@H]4C(=O)N[C@@H](CCCCN(C)C)C(=O)N4[C@@H]3c3ccc(O)cc3)cc2)[C@]12C(=O)Nc1ccccc12 | -0.541 | -2.88 | 1.08 | -1.35 | -1.07 | -0.124 | -0.0709 | -0.106 | 1.17 | -0.23 | -0.568 | 0.685 (inactive) | 0.137 | 0.0002 | 0.297 | 2.58 | 0.949 | 1.31 | 1.44 | 1.14 |
| CCCCC=C[C@@H](NC(=O)c1ccc(-c2ccccc2)cc1)c1ccccc1 | 1.31 | -2.21 | 0.184 | 0.107 | 0.506 | 0.123 | 0.934 | 0.964 | 1.11 | 0.401 | 0.43 | 0.516 (inactive) | 0.112 | 0.0065 | 0.641 | 1.08 | 1.01 | 1.07 | -0.309 | 0.933 |
| CCOC(=O)C[C@H]1[C@H](OC(=O)c2ccccc2-c2ccccc2)[C@@H](NC(=O)C2CCCCC2)c2cc(OCCCO)ccc2N1C(=O)Cc1ccc(OC)cc1 | -0.312 | -1.44 | -0.0221 | -0.0561 | -0.326 | -0.12 | -0.2 | -0.136 | 0.3 | -0.0654 | 0.0179 | -0.483 (inactive) | -0.046 | -0.122 | 0.0935 | 0.0644 | 0.0035 | -0.0019 | -0.292 | 0.0384 |
| COc1ccc(C#Cc2ccc3c(c2)[C@]2(C(=O)N3)[C@H](c3ccc(O)cc3)N3[C@H](c4ccccc4)[C@H](c4ccccc4)OC(=O)[C@H]3[C@@H]2C(=O)O)cc1 | 1.19 | -0.327 | -0.172 | 0.69 | 0.805 | 0.0293 | -0.315 | 1.49 | 0.684 | -0.0251 | 0.496 | 0.708 (inactive) | 0.277 | 0.163 | 0.614 | 1.23 | 0.483 | 0.964 | 0.111 | 0.868 |
